Data on 22 compounds can be found in the antibiotic and cytotoxicity screens of Wong et al. (2023).

In all, about 39,000 compounds went through this assay and about 3,300 (8.5%) were called active. This excerpt belongs to a sample that is enriched for actives.

The subject of the test is HepG2. The test is described as follows: cytotoxicity call (relative viability < 0.9). The settings on record: 10 µM.
As to `C[C@H](CO)N1C[C@H](C)[C@H](CN(C)CC2CCCCC2)OCCCC[C@H](C)Oc2ccc(NC(=O)NC3CCCCC3)cc2C1=O`, the cytotoxicity call is “inactive”.

As for `CC(C)NC(=O)Nc1ccc2c(c1)C(=O)N(C)[C@H]1CC[C@H](CC(=O)NCc3ccc(F)cc3)O[C@@H]1CO2`, the cytotoxicity call was “inactive”.

Consider `CNC(=O)C[C@H]1CC[C@@H]2[C@H](COC[C@H](O)CN2C(=O)Nc2cccc(OC)c2)O1`, for which the cytotoxicity call is “inactive”.

On to `COc1ccc(NC(=O)Nc2ccc3c(c2)C(=O)N([C@@H](C)CO)C[C@@H](C)[C@H](CN(C)C(=O)NC(C)C)OCCCC[C@@H](C)O3)cc1`, for which the cytotoxicity call was “inactive”.

Consider `COc1ccc([Si](C)(C)[C@@H]2[C@@H](CC(=O)N3Cc4ccccc4C[C@H]3CO)O[C@]3(C(=O)N(Cc4cccc(N5C(=O)c6cccc7cccc5c67)c4)c4ccccc43)[C@H]2C)cc1`, for which the cytotoxicity call was “inactive”.

Turning to `O=S(=O)(NCC[C@H]1CC[C@@H](NS(=O)(=O)c2ccccc2Cl)[C@H](CO)O1)c1ccc(F)cc1`, the cytotoxicity call is “inactive”.

Consider `C[C@H]1CN([C@@H](C)CO)C(=O)Cc2cc(NC(=O)Nc3cc(Cl)cc(Cl)c3)ccc2O[C@H]1CN(C)S(=O)(=O)c1ccc(Oc2ccccc2)cc1`, for which the cytotoxicity call is “active”.

As to `O=C(C[C@H]1C[C@H]2c3cc(NC(=O)Nc4ccccc4F)ccc3O[C@H]2[C@@H](CO)O1)NCc1ccc(Oc2ccccc2)cc1`, the cytotoxicity call is “inactive”.

For the compound `COc1ccc([C@H]([C@H](Cc2ccccc2)OC(C)=O)N(C/C=C/[C@@H](OC(C)=O)c2ccccc2)[C@@H](Cc2ccccc2)C(OC)OC)cc1`, the cytotoxicity call was “active”.

Turning to `O=C(C[C@H]1C[C@H]2c3cc(NC(=O)NC4CCCC4)ccc3O[C@H]2[C@H](CO)O1)NCc1ccc(Oc2ccccc2)cc1`, the cytotoxicity call was “active”.

As to `NC(CO)C(=O)O` (configuration not stated), the cytotoxicity call was “active”.

With `CN1CCN(C(=O)C[C@H]2CC[C@@H]3[C@H](COC[C@H](O)CN3C(=O)C3CC3)O2)CC1`, the cytotoxicity call was “inactive”.

In the case of `COc1ccc(CN(C)C[C@@H]2Oc3ccc(NC(=O)Nc4ccc(C(F)(F)F)cc4)cc3C(=O)N([C@H](C)CO)C[C@@H]2C)cc1`, the cytotoxicity call is “active”.

Regarding `CC(C)N=c1cc2n(-c3ccc(Cl)cc3)c3ccccc3nc-2cc1Nc1ccc(Cl)cc1`, the cytotoxicity call is “active”.

On to `Cc1ccc(S(=O)(=O)N(C)C[C@H]2Oc3ccc(NS(=O)(=O)c4cccs4)cc3C(=O)N([C@@H](C)CO)C[C@@H]2C)cc1`, for which the cytotoxicity call was “inactive”.

Take `C[C@@H]1CCCCO[C@H](CN(C)C(=O)Nc2ccccc2)[C@@H](C)CN([C@H](C)CO)C(=O)c2cc(NC(=O)Nc3cccc4ccccc34)ccc2O1`: the cytotoxicity call is “inactive”.

As for `CCCN(C)C[C@H]1OCCCC[C@@H](C)Oc2ccc(NC(=O)Nc3c(C)noc3C)cc2C(=O)N([C@H](C)CO)C[C@@H]1C`, the cytotoxicity call was “inactive”.

For the compound `NCCc1[nH]cnc1-c1cccs1`, the cytotoxicity call is “inactive”.

Turning to `COc1ccc(NC(=O)Nc2ccc3c(c2)CC(=O)N([C@H](C)CO)C[C@H](C)[C@H](CN(C)Cc2ccc(C(F)(F)F)cc2)O3)cc1`, the cytotoxicity call is “active”.

In the case of `COCC(=O)Nc1ccc2c(c1)C(=O)N(C)C[C@@H](OC)[C@H](C)CN(C(=O)Nc1ccccc1F)[C@H](C)CO2`, the cytotoxicity call was “inactive”.

Take `COc1ccc(S(=O)(=O)N(C)C[C@@H]2Oc3c(NS(=O)(=O)c4ccccc4)cccc3C(=O)N([C@H](C)CO)C[C@@H]2C)cc1`: the cytotoxicity call was “inactive”.

Regarding `C[C@H]1CN([C@@H](C)CO)C(=O)c2cccc(NS(=O)(=O)c3cn(C)cn3)c2O[C@H]1CN(C)CC1CCCCC1`, the cytotoxicity call was “inactive”.
